The nature of assay [1]: inhibitors of TNFa-induced NFkB p65 translocation, primary screen, imaging, HUVEC, MLSMR starter and 10KST1 sets (AID 438;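 active means inhibition above 20% together with a positive visual image hit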;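 further: compound added about 3h40 before a 20 min TNFalpha stimulation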;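 on inhibition: signal is the nuclear over cytoplasmic p65 intensity ratio per well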). The settings on record: HUVEC TNFa-induced p65 nuclear translocation; cell count: measured here: nuclei count (cytotoxicity indicator), at 2.08 µM; inhibition: at 2 µM, stronger effect = higher value, 0% TNFa-plus-vehicle, 100% no-TNFa wells.
A short description of assay [2]: inhibitors of mutant huntingtin aggregation, primary screen, imaging, exon1htt(103Q)mCFP cells, high-content imaging (AID 483;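 active means visual image review flags a hit and inhibition of aggregation exceeds 20%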;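 further: compound exposure lasted 3 days before fixation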;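 on nuclei count: percent of the per-plate median nuclei count of sample wells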). The note with it: exon1htt(103Q)mCFP cell line, aggregate imaging, at 2 µM; inhibition of aggregation: stronger effect = higher value; nuclei count: measured here: cell count, toxicity.
The nature of assay [3]: inhibitors of E-selectin induction by TNFa, primary screen, imaging, HUVEC, immunofluorescence, MLSMR starter and 10KST1 sets (AID 487;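 active means visually confirmed hit in the image check and inhibition above 20%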;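 on inhibition: signal is fraction of cell area covered by stained E-selectin grains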;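 on nuclei count: 100% = median nuclei count of all wells on the same plate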). The note with it: HUVEC TNFalpha-induced E-selectin immunofluorescence imaging, at 2 µM; inhibition: stronger effect = higher value; nuclei count: measured here: cell number, toxicity.
Assay [4] addresses Voltage-gated potassium channel subunit beta-2 (Rattus norvegicus) (UniProt P62483). The assay can be described thus: KvBeta enzyme negative modulators, primary screen, biochemical, NADPH fluorescence (AID 622).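 Further: slope of raw intensity against log time taken from 70 to 1610 s.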 The settings on record: recombinant KvBeta, 4-cyanobenzaldehyde reduction, at 10 µM, stronger effect = higher value.
Assay [5] shares this target. Put plainly: KvBeta positive modulators, primary screen, biochemical, NADPH fluorescence (AID 623;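 active means NADPH fluorescence slope more negative than the mean of all samples by about 3 SD, 99.7% confidence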;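 further: fluorescence intensity change per second fitted from 20 to 320 s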). The settings on record: Recombinant KvBeta, NADPH fluorescence decrease slope, 10 min; at 10 µM; stronger effect = lower value.
For assay [6], the target named is Alpha-2C adrenergic receptor (Homo sapiens) (UniProt P18825). Put plainly: modulators of alpha2C/GIRK thallium flux, primary screen, cell-based, HEK293 alpha2C/GIRK1/2 (AID 624;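 active means fluorescence slope after compound addition differing from the mean of all screened samples at 99.7% confidence, in either direction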;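 further: slope of fluorescence ratio to pre-addition baseline per second over 15 to 24 s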). The note with it: thallium flux BTC fluorescence, at 10 µM, actives lie on both sides.
Chain of Alpha-2C adrenergic receptor (Homo sapiens) (P18825 whole entry, looked up): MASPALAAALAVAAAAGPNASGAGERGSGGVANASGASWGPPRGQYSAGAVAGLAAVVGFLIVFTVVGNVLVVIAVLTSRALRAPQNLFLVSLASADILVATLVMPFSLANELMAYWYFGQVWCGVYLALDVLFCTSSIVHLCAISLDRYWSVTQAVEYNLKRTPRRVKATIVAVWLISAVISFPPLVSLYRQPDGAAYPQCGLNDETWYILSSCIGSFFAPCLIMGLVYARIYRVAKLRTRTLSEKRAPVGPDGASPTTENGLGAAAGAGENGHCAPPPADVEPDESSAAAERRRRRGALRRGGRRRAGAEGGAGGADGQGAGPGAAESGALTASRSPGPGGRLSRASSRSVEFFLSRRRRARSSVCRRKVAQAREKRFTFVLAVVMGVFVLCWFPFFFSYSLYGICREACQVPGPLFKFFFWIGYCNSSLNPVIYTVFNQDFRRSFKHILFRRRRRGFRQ
The nature of assay [7]: inhibitors of Sendai virus-induced IRF3 signaling, primary screen, TLR/RLR signaling modifier project, cell-based, Sendai virus stimulus, luciferase, 10K MLSCN set (AID 602276;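 active means inhibition at or above 50% at 10 µM; inactive means inhibition below 50%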;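 further: firefly luciferase from ISG56 promoter only with Renilla not read in this screen; 0% = Sendai virus plus DMSO and 100% = medium plus DMSO without virus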). The settings on record: HEK293 RL24 IRF3 luciferase reporter, at 10 µM, stronger effect = higher value.
Assay [8] in a line: inhibitors of poly I:C-induced TLR3 signaling, primary screen, cell-based, poly I:C stimulus, luciferase, 10K MLSCN set (AID 602277;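 active means inhibition of the reporter signal at or above 50%; inactive means inhibition below 50%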). The settings on record: HEK293-TLR3 RL24 IRF3 luciferase reporter, at 10 µM, stronger effect = higher value.

The source made the active and inactive calls.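 How the source made its calls, unless noted: active means fluorescence slope higher than the sample average by over 3 SD (cut at about -0.22 in these data, passing the limit was not always enough); inactive means the rest.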

Chain of Voltage-gated potassium channel subunit beta-2 (Rattus norvegicus) (P62483 whole entry, looked up): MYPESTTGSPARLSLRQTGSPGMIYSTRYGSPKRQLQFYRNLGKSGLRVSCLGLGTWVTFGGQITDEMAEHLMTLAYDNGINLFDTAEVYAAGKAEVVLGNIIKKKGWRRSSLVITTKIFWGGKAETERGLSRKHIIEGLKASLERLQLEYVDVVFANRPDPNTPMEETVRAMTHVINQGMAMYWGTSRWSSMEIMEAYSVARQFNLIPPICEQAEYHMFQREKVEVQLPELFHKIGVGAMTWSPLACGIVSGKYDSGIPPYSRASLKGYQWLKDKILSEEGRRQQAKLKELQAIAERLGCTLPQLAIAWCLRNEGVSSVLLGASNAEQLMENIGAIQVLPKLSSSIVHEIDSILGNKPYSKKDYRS

For the compound `Cn1c(SCC(=O)c2cc3ccccc3o2)nnc1-c1ccccc1`, the cell count in assay [1] was determined as 621. The inhibition in assay [1] was 8% (inactive); in assay [3] it was -44.5% (inactive); in assay [7], 10.2% (inactive); in assay [8], 16.3% (inactive). Also, the inhibition of aggregation in assay [2] was -8.5% (inactive). For the same compound, the nuclei count was 66% in assay [2] and 106% in assay [3]. Also, the fluorescence slope in assay [4] is -0.527 (inactive). The NADPH fluorescence slope in assay [5] was -2.6e-05 (inactive). In addition, the slope in assay [6] is 0.00718 (inactive).
As for `CCN(CC)CCCN1C(=O)C(O)=C(C(=O)c2ccco2)C1c1ccc(C)o1` (stereo not drawn), in assay [1], the cell count stood at 330. In addition, the inhibition is 22.9% (inactive) in assay [1], -22.2% (inactive) in assay [3], 8.72% (inactive) in assay [7] and 8.23% (inactive) in assay [8]. Also, the inhibition of aggregation in assay [2] is -17.3% (inactive). Further, the nuclei count is 106% in assay [2] and 99.7% in assay [3]. Further, in assay [4], the fluorescence slope is -0.607 (inactive). Further, in assay [5], the NADPH fluorescence slope was -3.7e-05 (inactive). In addition, the slope in assay [6] is 0.00682 (inactive).
As for `Cn1c(C(=O)NCC2CCCO2)cc2c(=O)n(C)c3ccccc3c21` (stereo not drawn), in assay [1], the cell count came out at 658. In addition, the inhibition was -5.5% (inactive) in assay [1], -71.5% (inactive) in assay [3], 7.53% (inactive) in assay [7] and 19% (inactive) in assay [8]. The inhibition of aggregation in assay [2] was -1.8% (inactive). For the same compound, the nuclei count in assay [2] was 115%; in assay [3] it was 107%. Moreover, the fluorescence slope in assay [4] was -0.583 (inactive). Besides, in assay [5], the NADPH fluorescence slope was -3.1e-05 (inactive). The slope in assay [6] was 0.00806 (inactive).
As to `CCCSc1nnc(-c2ccccc2NC(=O)CC)c(=O)[nH]1`, the cell count in assay [1] was determined as 632. For the same compound, the inhibition is -9.3% (inactive) in assay [1], -43.8% (inactive) in assay [3], 4.4% (inactive) in assay [7] and -2.41% (inactive) in assay [8]. Besides, in assay [2], the inhibition of aggregation was -17.5% (inactive). The nuclei count in assay [2] turned out to be 86.8%; in assay [3], 96.6%. Besides, the fluorescence slope in assay [4] is -0.412 (inactive). For the same compound, the NADPH fluorescence slope in assay [5] is -4.2e-05 (inactive). In assay [6], the slope is 0.00431 (inactive).
Take `Cc1ccc(NC(=O)CSc2nnc(CNC(=O)c3c(F)cccc3Cl)o2)cc1`: the cell count in assay [1] is 645. Further, the inhibition in assay [1] is -10% (inactive); in assay [3], -49% (inactive); in assay [7] it was 1.9% (inactive); in assay [8] it was 10.9% (inactive). In addition, in assay [2], the inhibition of aggregation was -19.6% (inactive). The figures for the nuclei count in assay [2] and in assay [3] were 108% and 118%, respectively. Besides, the fluorescence slope in assay [4] is -0.346 (inactive). For the same compound, the NADPH fluorescence slope in assay [5] is -7.5e-06 (inactive). For the same compound, in assay [6], the slope was 0.00601 (inactive).
In the case of `COc1cccc(S(=O)(=O)Nc2ccc(C(=O)N3CCN(C(=O)c4ccco4)CC3)cc2)c1`, the cell count in assay [1] is 448. Further, the inhibition in assay [1] is -3.9% (inactive); in assay [3], -65.5% (inactive); in assay [7], 8.1% (inactive); in assay [8], 7.91% (inactive). Also, the inhibition of aggregation in assay [2] is -8% (inactive). Besides, the nuclei count turned out to be 108% in assay [2] and 124% in assay [3]. In assay [4], the fluorescence slope is -0.507 (inactive). In assay [5], the NADPH fluorescence slope was -3.8e-05 (inactive). Besides, the slope in assay [6] is 0.00603 (inactive).
Take `CCOCCCNC(=O)c1ccc2c(c1)N(Cc1ccccc1)C(=O)CS2=O` (stereo not drawn): in assay [1], the cell count came to 754. In addition, the inhibition in assay [1] is -7.4% (inactive); in assay [3] it was -20.2% (inactive); in assay [7], -4.11% (inactive); in assay [8] it was 21% (inactive). Further, the inhibition of aggregation in assay [2] was -19% (inactive). Further, the nuclei count in assay [2] was 94.2%; in assay [3] it was 125%. Besides, the fluorescence slope in assay [4] was -0.525 (inactive). Also, the NADPH fluorescence slope in assay [5] was -1e-05 (inactive). In addition, the slope in assay [6] is 0.00701 (inactive).
As to `Clc1ccc(OCc2nc(-c3ccccn3)no2)c(Br)c1`, in assay [1], the cell count turned out to be 814. For the same compound, the inhibition is 1.8% (inactive) in assay [1], -1.9% (inactive) in assay [3], -31.1% (inactive) in assay [7] and -134% (inactive) in assay [8]. The inhibition of aggregation in assay [2] was 4.2% (inactive). The nuclei count in assay [2] is 95%; in assay [3], 121%. In assay [4], the fluorescence slope was -0.595 (inactive). Besides, the NADPH fluorescence slope in assay [5] is -8.6e-06 (inactive). Besides, the slope in assay [6] is 0.00567 (inactive).

In general, inhibition refers to the relative decrease from the control value, in per cent.
